Screens deposited in PubChem by several laboratories.
Sampled rows, rich in hits. Any-hit rate of the full collection: about 3.2%.
A3G deaminase: blocks human APOBEC3G single-stranded DNA deamination. Q9HC16. recombinant A3G, ssDNA deamination FAM/TAMRA fluorescence. inhibition, % at 20 µM. 330,000 tested, 0.28% active;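 active means inhibition of at least 40% at 20 µM, with no more than 30% in the related APOBEC3A deaminase screen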;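 further: plate controls were DMSO wells with A3G for no effect and wells lacking A3G enzyme for full effect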
NTR1 ag: activates human neurotensin receptor 1. P30989. NTR1-U2OS beta-arrestin-GFP spot imaging, agonist mode. activation, % at 20 µM. 330,000 tested, 0.17% active;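 active means activation at or above 40% of the spot to cytoplasm intensity ratio, with at least 20 cells analyzed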;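 further: 0% = DMSO without peptide and 100% = 100 nM NTR1 peptide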
AHR act: activates the human aryl hydrocarbon receptor; activation, % at 5 µM; AHR-responsive luciferase reporter cells, luminescence; 320,000 tested, 2.5% active; in the data active means activation above about 47%;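 further: 0% = vehicle wells and 100% = reference agonist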
Target sequence (P35869 whole entry, looked up): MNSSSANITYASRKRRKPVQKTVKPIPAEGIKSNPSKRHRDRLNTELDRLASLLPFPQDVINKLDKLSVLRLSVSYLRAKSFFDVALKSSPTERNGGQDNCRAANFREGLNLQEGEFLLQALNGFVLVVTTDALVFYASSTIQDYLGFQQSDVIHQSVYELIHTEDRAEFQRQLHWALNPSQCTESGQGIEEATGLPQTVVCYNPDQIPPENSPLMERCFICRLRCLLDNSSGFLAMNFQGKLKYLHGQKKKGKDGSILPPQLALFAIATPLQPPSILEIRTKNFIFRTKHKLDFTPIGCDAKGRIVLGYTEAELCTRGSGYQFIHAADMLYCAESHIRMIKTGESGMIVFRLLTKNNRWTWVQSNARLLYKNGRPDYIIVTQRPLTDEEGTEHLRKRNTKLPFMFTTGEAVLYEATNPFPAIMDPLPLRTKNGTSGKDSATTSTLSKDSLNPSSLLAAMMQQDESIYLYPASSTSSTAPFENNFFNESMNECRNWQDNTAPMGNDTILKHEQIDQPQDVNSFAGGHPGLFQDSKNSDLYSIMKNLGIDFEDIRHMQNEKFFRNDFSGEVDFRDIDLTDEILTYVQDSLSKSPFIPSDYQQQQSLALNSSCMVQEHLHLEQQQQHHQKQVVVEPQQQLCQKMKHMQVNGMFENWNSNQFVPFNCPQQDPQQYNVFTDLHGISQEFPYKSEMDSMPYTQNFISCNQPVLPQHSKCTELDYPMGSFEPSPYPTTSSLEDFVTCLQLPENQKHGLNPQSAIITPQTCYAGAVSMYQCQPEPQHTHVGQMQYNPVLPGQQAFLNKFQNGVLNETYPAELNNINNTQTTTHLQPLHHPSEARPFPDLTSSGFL
A3A deaminase: blocks human APOBEC3A ssDNA deamination; P31941; recombinant A3A, FAM/TAMRA ssDNA deamination fluorescence; inhibition, % at 20 µM; 330,000 tested, 0.41% active;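 active means at least 40% inhibition at 20 µM here, with at most 30% in a related deaminase screen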;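 further: plate controls were A3A with DMSO for no effect and wells lacking A3A enzyme for full effect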
APOBEC3A confirm: confirmation of human APOBEC3A DNA deaminase inhibitors | shares compounds with A3A deaminase | recombinant A3A, ssDNA deaminase UDG fluorescence assay | inhibition, % at 20 µM | 1,400 tested, 63% active | AID 493151;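 active means inhibition reaching a set limit, 80% of the first screen's cutoff, at 20 µM in any replicate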;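 further: plate controls were DMSO wells with A3A for no effect and wells lacking A3A enzyme for full effect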
UDG ctr A3A: inhibits UDG, flagging false APOBEC3A inhibitors. shares compounds with A3A deaminase. UDG counterscreen, FAM/TAMRA uracil oligo fluorescence. inhibition, % at 20 µM. 1,000 tested, under 10 active; call rule not given here
An asterisk follows results filed as active; / = not tested or not shown.

SMILES | A3G deaminase | NTR1 ag | AHR act | A3A deaminase | APOBEC3A confirm | UDG ctr A3A
O=C1/C(=C\c2ccccc2)CCc2c1[nH]c1ccccc21 | -3 | 3 | 20 | -1 | / | /
N#CC1(NC(=O)CSc2nnc(C3CC3)n2C2CC2)CCCCC1 | -4 | 2 | 0 | -3 | / | /
Cc1cccc(C)c1NC(=O)CN(C)C(=O)c1cc(S(=O)(=O)N2CCOCC2)ccc1N1CCCC1 | 13 | 1 | -1 | 46* | -1 | /
CCN(CC)CCOc1ccc(Br)cc1 | -6 | 3 | -1 | -4 | / | /
O=C1NC(=O)/C(=C\c2ccc(Br)o2)S1 | 1 | -1 | 0 | 55* | 22 | /
Cc1c(Cl)cccc1NC(=O)c1ccccc1-c1ccccc1C(=O)O | -10 | 2 | 0 | -2 | / | /
COC(=O)CCCCCCCCC(O)C[N+]1(C)CCOCC1 (configuration not stated) | 23 | 2 | -2 | 53* | 78* | -3
CCc1c(C)sc(NC(=S)Nc2nc(C)cc(C)n2)c1C(=O)OC | -7 | 22 | 12 | -7 | / | /
CCC(C)NC(=O)CN(c1cc(Cl)cc(Cl)c1)S(C)(=O)=O (configuration not stated) | -9 | -1 | 1 | -2 | / | /
CCOC(=O)c1ccc(NC(=O)CSc2nc(C)cc(=O)[nH]2)cc1 | 15 | 0 | -3 | 46* | 66* | 4
COc1ccc(C2C(C(C)=O)=C(C)N=c3s/c(=C\c4ccc5c(c4)OCO5)c(=O)n32)c(OC)c1 (configuration not stated) | 4 | 1 | 9 | 50* | 9 | /
Cc1ccc(C(=O)CSc2n[nH]c(C)n2)cc1 | -8 | 1 | 2 | -2 | / | /
O=c1c2ccccc2nnn1CSc1ccc2ccccc2n1 | 2 | 5 | -2 | 2 | / | /
CC(=O)n1cc([C@H]2C=C(C(=O)Nc3ccccc3)O[C@@H](OCCCCO)C2)c2ccccc21 | -8 | 5 | 36 | 0 | / | /
CCN1C(=NCCc2cccs2)N[C@@H](c2cccs2)C(C(=O)OC)=C1C | 6 | 4 | 18 | 53* | 66* | -2
COc1cccc(N2CCN(c3nc(C)cc(=O)[nH]3)CC2)c1 | -15 | 0 | 0 | -9 | / | /
Cn1cc(/C=N/NC(=O)c2cc3cc(Br)ccc3o2)c2ccccc21 | 16 | 5 | 22 | 52* | 58* | -1
CCOC(=O)c1c(C)n(C)c2ccc(OC)c(NC(=O)CN3CCC(C(=O)OCC)CC3)c12 | 5 | 3 | 2 | 18 | / | /
C/C(=N\NC(=O)c1cccc2ccccc12)c1cccs1 | 12 | -1 | 7 | 0 | / | /
COc1ccc2nc(-n3c(O)c(C4=c5ccccc5=NC4=O)[nH]c3=S)sc2c1 | / | / | 23 | / | / | /
CC(=O)Nc1ccc(NC(=O)C(C)OC(=O)c2cccc(S(=O)(=O)N3CCCC3)c2)cc1 (configuration not stated) | 16 | -1 | 1 | 42* | 6 | /
O=C(Nc1nc2c(s1)CCCC2)C1CCCN1C(=O)c1cccs1 (configuration not stated) | 20 | 1 | 3 | 54* | 46* | -1
CCN1CCN(c2ccc(S(=O)(=O)N3CCCCC3)cc2NC(=O)/C=C/c2ccc([N+](=O)[O-])cc2)CC1 | 12 | 1 | 0 | 40* | 18 | /
CS(=O)(=O)c1ccc(-c2nnn(CC(N)=O)n2)cc1 | 8 | 0 | 2 | 50* | 17 | /
CNC(=S)N(CCc1c(C)[nH]c2ccc(C)cc12)Cc1ccc(OC)c(OC)c1 | -13 | -3 | 25 | -3 | / | /
SMILES | A3G deaminase | NTR1 ag | AHR act | A3A deaminase | APOBEC3A confirm | UDG ctr A3A
COc1ccc(S(=O)(=O)N2CCN(C(=O)/C=C/c3ccco3)CC2)cc1 | -5 | -1 | / | -1 | / | /
CS(=O)(=O)c1nc(-c2ccc(Br)cc2)n[nH]1 | -11 | -1 | 3 | 41* | 18 | 0
COCc1c(C(=O)N2CCN(Cc3nc4ccccc4s3)CC2)oc2ccccc12 | 20 | 1 | 10 | 63* | 72* | -2
O=C(Nc1nnc(-c2ccc(F)cc2)s1)c1ccco1 | -7 | 6 | -2 | -4 | / | /
Cc1cccc(CC(=O)N2CCC(N3CCC(C(=O)N4CCOCC4)CC3)CC2)c1 | -5 | -1 | 0 | 98* | -6 | -3
C=CCc1ccc(OCCn2cncn2)c(OC)c1 | -5 | -1 | 25 | -1 | / | /
C[n+]1ccccc1/C=C/c1ccc(F)c(F)c1 | 17 | 0 | 0 | 53* | 55* | /
